For 31 targets, log2 fold change results are on record in the supplement of paper PMC10849652.

Targets with a hit are over-represented here; the source holds about 7,900 in all. About 0.6% of all pairs of compound and target were hits.

Sequence of UniProt Q12906 (Q12906 whole entry, looked up): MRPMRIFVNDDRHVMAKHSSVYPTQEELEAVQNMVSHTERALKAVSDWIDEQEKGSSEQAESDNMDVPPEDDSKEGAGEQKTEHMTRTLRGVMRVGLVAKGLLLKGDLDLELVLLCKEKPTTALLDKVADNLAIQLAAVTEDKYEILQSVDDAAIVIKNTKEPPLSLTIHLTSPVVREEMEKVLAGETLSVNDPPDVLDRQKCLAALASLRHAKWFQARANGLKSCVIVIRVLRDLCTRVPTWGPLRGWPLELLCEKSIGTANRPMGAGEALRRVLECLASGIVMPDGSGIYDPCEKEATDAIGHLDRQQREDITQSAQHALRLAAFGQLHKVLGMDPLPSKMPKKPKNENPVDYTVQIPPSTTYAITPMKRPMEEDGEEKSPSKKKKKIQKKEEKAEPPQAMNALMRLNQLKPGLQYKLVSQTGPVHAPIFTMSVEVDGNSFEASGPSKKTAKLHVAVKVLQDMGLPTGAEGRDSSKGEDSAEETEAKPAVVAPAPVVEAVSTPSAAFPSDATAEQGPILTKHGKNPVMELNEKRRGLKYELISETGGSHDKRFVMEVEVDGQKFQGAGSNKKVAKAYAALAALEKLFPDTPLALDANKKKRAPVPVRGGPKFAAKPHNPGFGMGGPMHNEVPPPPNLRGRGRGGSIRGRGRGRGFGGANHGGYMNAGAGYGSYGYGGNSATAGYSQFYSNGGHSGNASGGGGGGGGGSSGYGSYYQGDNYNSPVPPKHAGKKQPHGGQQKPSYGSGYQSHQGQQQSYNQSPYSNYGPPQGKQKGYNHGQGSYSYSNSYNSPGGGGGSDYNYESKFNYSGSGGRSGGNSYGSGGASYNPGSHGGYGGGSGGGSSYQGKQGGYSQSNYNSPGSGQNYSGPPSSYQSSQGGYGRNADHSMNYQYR
Sequence of UniProt Q8NHS3 (Q8NHS3 whole entry, looked up): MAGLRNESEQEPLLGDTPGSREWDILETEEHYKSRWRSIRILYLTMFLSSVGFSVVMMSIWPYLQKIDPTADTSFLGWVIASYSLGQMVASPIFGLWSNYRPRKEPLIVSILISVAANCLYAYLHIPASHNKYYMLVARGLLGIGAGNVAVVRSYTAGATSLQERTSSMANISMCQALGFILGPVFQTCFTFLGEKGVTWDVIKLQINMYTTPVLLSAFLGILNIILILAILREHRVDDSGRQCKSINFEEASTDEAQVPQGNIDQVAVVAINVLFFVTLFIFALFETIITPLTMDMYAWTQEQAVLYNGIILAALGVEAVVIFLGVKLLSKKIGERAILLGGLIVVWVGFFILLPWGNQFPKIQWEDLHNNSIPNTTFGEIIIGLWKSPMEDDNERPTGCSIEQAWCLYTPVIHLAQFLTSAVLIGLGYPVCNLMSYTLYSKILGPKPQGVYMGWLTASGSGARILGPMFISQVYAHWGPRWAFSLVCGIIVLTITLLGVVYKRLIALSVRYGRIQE
Sequence of UniProt Q9BQD3 (Q9BQD3 whole entry, looked up): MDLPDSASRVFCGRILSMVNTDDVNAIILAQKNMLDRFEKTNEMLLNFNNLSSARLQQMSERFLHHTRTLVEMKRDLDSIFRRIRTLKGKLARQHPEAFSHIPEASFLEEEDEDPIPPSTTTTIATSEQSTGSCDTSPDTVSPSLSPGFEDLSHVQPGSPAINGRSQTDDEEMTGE
Sequence of UniProt Q8TDD5 (Q8TDD5 whole entry, looked up): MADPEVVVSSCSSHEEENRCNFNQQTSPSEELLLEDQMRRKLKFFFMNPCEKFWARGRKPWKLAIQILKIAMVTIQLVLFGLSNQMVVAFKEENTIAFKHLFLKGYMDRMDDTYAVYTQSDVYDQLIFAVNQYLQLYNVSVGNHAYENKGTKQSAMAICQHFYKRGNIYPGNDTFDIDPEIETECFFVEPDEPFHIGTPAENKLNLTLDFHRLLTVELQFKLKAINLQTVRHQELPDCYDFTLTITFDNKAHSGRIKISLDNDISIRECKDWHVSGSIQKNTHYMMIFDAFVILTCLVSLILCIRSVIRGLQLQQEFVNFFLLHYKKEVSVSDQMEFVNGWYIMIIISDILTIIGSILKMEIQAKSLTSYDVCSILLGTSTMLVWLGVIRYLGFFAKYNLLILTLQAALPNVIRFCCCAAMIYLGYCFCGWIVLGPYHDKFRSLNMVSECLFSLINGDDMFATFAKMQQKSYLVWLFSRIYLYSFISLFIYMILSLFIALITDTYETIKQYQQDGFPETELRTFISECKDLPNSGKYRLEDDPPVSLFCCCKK
Sequence of UniProt O00214 (O00214 whole entry, looked up): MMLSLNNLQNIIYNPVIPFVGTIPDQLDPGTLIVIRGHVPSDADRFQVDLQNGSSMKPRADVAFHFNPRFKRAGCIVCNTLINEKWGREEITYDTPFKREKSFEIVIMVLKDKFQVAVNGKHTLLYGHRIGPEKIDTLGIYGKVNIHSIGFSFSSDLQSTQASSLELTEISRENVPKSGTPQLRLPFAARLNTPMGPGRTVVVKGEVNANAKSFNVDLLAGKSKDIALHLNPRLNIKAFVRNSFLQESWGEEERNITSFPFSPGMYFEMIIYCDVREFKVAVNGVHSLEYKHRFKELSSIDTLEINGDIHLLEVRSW
Sequence of UniProt O15243 (O15243 whole entry, looked up): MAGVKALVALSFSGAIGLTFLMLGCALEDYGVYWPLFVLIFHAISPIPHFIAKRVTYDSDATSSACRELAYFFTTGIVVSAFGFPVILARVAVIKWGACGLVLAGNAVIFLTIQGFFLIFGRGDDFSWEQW
Sequence of UniProt Q14680 (Q14680 whole entry, looked up): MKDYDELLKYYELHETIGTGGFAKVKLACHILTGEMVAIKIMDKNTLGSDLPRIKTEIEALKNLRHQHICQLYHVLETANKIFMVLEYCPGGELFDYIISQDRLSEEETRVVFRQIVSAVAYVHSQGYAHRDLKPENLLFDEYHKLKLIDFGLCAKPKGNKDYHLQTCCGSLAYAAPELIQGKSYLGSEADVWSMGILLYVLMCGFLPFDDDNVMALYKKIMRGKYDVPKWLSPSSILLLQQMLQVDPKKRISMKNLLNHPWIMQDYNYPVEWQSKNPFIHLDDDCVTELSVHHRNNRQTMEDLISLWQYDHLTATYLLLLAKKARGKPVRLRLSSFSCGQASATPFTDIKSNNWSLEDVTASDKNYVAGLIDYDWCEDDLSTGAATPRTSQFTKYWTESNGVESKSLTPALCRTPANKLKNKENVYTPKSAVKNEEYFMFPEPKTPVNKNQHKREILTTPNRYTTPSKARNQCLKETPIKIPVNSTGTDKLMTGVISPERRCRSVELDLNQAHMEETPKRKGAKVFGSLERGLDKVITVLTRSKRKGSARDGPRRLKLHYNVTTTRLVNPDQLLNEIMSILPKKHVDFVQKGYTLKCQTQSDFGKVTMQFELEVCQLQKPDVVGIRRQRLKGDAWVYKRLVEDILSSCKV
Sequence of UniProt Q8WYH8 (Q8WYH8 whole entry, looked up): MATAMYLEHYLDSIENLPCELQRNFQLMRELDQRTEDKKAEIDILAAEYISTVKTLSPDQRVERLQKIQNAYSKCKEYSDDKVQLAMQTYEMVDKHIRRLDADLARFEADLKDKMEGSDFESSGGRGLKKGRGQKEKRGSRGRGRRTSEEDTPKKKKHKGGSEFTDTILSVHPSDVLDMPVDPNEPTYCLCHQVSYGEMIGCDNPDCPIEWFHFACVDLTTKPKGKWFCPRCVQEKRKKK
Sequence of UniProt P28300 (P28300 whole entry, looked up): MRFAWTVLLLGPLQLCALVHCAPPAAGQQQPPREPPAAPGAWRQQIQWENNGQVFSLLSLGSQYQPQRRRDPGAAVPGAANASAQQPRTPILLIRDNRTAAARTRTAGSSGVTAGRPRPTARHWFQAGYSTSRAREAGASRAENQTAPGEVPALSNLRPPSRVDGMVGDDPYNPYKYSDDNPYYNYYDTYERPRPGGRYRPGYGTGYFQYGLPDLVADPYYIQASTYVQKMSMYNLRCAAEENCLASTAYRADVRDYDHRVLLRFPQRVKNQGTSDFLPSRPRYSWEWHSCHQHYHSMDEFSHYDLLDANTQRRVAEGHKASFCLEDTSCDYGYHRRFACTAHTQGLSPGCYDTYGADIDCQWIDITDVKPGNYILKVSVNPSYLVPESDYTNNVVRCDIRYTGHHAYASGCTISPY
Sequence of UniProt P43361 (P43361 whole entry, looked up): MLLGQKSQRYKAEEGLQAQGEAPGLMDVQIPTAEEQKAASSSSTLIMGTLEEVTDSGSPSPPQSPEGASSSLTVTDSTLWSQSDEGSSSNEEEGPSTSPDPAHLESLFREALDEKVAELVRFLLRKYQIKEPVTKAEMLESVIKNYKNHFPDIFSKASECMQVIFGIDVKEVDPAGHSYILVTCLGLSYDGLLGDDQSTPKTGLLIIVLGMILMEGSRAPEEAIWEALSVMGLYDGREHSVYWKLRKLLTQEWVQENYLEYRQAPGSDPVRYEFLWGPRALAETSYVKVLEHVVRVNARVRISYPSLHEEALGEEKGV
Sequence of UniProt P13473 (P13473 whole entry, looked up): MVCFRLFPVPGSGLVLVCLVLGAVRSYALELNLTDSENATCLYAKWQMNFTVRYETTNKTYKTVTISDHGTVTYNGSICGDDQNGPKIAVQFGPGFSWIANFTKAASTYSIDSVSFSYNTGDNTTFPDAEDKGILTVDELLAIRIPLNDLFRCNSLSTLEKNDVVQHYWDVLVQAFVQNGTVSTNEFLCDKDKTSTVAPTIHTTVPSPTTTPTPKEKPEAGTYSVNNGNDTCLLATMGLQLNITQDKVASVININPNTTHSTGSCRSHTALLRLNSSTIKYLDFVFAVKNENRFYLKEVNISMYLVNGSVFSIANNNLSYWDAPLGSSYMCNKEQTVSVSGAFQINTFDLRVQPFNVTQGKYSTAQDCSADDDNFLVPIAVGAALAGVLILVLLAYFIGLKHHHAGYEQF
Sequence of UniProt Q86VI4 (Q86VI4 whole entry, looked up): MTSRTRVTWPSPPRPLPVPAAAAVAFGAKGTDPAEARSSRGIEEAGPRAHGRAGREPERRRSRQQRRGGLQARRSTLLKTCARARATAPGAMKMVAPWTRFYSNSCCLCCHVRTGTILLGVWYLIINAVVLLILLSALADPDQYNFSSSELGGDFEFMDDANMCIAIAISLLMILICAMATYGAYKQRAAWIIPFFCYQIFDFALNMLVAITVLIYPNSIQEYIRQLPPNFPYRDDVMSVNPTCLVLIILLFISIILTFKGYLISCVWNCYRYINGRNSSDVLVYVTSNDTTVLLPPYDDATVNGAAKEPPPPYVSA

Compound in the first assay: CCCc1cc(C)[nH]c(=O)c1CNC(=O)c1cc(-c2ccnc(N3CCN(C)CC3)c2)cc2c1cnn2C(C)C
As to the kind of experiment: log2 fold change, soluble protein after heating vs DMSO (PISA); higher = thermal stabilisation; K562 cells, 10 uM, 30 min; active = over 0.2 and 3.5 SD of the protein, either way, in both replicates (recomputed). A digest of the protocol:
(§1)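 K562 cells at 2×10^6 cells/mL were given 10 μM compound for 30 min. Aliquots then went through 3 min of heating across 48°C-58°C, were pooled, and were extracted in PBS with 0.5% NP-40 at 4°C, and the supernatant after 21,000xg for 90 min was quantified by TMTpro 16plex LC-MS/MS with channel sums equalised. Thermal stability relative to control samples, from duplicates, is given as log2 fold change.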
Turning to KXD1 (UniProt Q9BQD3), the log2 fold change was 0.072 (inactive).
Turning to LSR isoform 3 (UniProt Q86X29), the log2 fold change was -0.081 (inactive).
The same measure, in the same setting: in the case of KIF1B isoform 3 (UniProt O60333) it was -0.006 (inactive); in that of MAP4K4 isoform 6 (UniProt O95819), 0.393 (inactive).
As to LOX (UniProt P28300), the log2 fold change is -0.269 (inactive).
For LIN52 (UniProt Q52LA3), the log2 fold change was 0.123 (inactive).
On the same count and under the same terms, for LGALS8 isoform 2 (UniProt O00214) the value was -0.062 (inactive); for MBLAC1 (UniProt A4D2B0), 0.059 (inactive).
The same measure, in the same setting: in the case of LAPTM4B (UniProt Q86VI4) it was -0.228 (inactive); in that of LEPROT (UniProt O15243), -0.12 (inactive); in that of LAMP2 isoform 2 (UniProt P13473), -0.071 (inactive).
For the target ING5 (UniProt Q8WYH8), the log2 fold change was -0.237 (inactive).
As to MED29 (UniProt Q9NX70), the log2 fold change was 0.025 (inactive).
Consider MFSD8 (UniProt Q8NHS3), for which the log2 fold change is -0.046 (inactive).
For ILF3 (UniProt Q12906), the log2 fold change was -0.232 (inactive).
In the case of MCOLN3 (UniProt Q8TDD5), the log2 fold change was -0.481 (inactive).

Compound in another assay: CCN(CC)Cc1ccc2cc(COC(=O)Nc3ccc(C(=O)NO)cc3)ccc2c1 [givinostat]
Described as above. In a few lines:
as §1
Take KXD1 (UniProt Q9BQD3): the log2 fold change was 0.094 (inactive).
Consider ITPRID2 (UniProt P28290), for which the log2 fold change was 0.213 (inactive).
As for MAPK11 (UniProt Q15759), the log2 fold change is 0.131 (inactive).
Turning to LDLRAP1 (UniProt Q5SW96), the log2 fold change is 0.284 (inactive).
With LRRFIP1 isoform 4 (UniProt Q32MZ4), the log2 fold change is 0.011 (inactive).
With MAGED1 isoform 2 (UniProt Q9Y5V3), the log2 fold change is 0.006 (inactive).
For the target LOX (UniProt P28300), the log2 fold change was 0.087 (inactive).
With LGALS8 isoform 2 (UniProt O00214), the log2 fold change was 0.072 (inactive).
Take KIF21A (UniProt H0YI78): the log2 fold change was 0.447 (inactive).
For MBLAC1 (UniProt A4D2B0), the log2 fold change was -0.04 (inactive).
The same measure, in the same setting: for LAPTM4B (UniProt Q86VI4) the value was 0.128 (inactive); for LEPROT (UniProt O15243), -0.467 (inactive).
The same measure, in the same setting: for LAMP2 isoform 2 (UniProt P13473) the value was -0.158 (inactive).
Turning to MFSD12 isoform 3 (UniProt Q6NUT3), the log2 fold change was -0.022 (inactive).
Same read-out and setting: for MAGEA8 (UniProt P43361) the value was 0.034 (inactive).
Still for that read-out and setting: in the case of ING5 (UniProt Q8WYH8) it was 0.316 (inactive); in that of MED29 (UniProt Q9NX70), -0.076 (inactive).
Turning to MFSD8 (UniProt Q8NHS3), the log2 fold change was 0.034 (inactive).
As for MELK (UniProt Q14680), the log2 fold change is -0.023 (inactive).
As for MCOLN3 (UniProt Q8TDD5), the log2 fold change was 0.221 (inactive).
With MGRN1 isoform 2 (UniProt O60291), the log2 fold change is 0.012 (inactive).

Compound in another assay: CCN(CCCOc1ccc2c(Nc3cc(CC(=O)Nc4cccc(F)c4)[nH]n3)ncnc2c1)CCOP(=O)(O)O [barasertib]
The assay is described as above. In a few lines: as §1
Turning to KXD1 (UniProt Q9BQD3), the log2 fold change is -0.021 (inactive).
With MARCHF3 (UniProt Q86UD3), the log2 fold change was 0.025 (inactive).
For the target LDLRAP1 (UniProt Q5SW96), the log2 fold change is 0.146 (inactive).
For the target LOX (UniProt P28300), the log2 fold change is -0.129 (inactive).
For LGALS8 isoform 2 (UniProt O00214), the log2 fold change was 0.13 (inactive).
As for MBLAC1 (UniProt A4D2B0), the log2 fold change was -0.016 (inactive).
As for MFAP3 (UniProt P55082), the log2 fold change was 0.05 (inactive).
Same read-out and setting: in the case of LAPTM4B (UniProt Q86VI4) it was 0.002 (inactive).
Take MAP4K2 (UniProt Q12851): the log2 fold change was 0.218 (inactive).
The same measure, in the same setting: in the case of LAMP2 isoform 2 (UniProt P13473) it was 0 (inactive); in that of IPP (UniProt Q9Y573), -0.139 (inactive).
Still for that read-out and setting: in the case of MAGEA8 (UniProt P43361) it was -0.123 (inactive); in that of MFSD8 (UniProt Q8NHS3), -0.062 (inactive); in that of ILF3 (UniProt Q12906), -0.241 (inactive).
On the same count and under the same terms, in the case of MELK (UniProt Q14680) it was 0.048 (inactive).
Regarding MCOLN3 (UniProt Q8TDD5), the log2 fold change was -0.171 (inactive).
With MGRN1 isoform 2 (UniProt O60291), the log2 fold change is 0 (inactive).

Compound in the next assay: CC[C@@H]1C(=O)N(C)c2cnc(Nc3ccc(C(=O)NC4CCN(C)CC4)cc3OC)nc2N1C1CCCC1
Described as above. In a few lines: as §1
For the target KXD1 (UniProt Q9BQD3), the log2 fold change is -0.154 (inactive).
Same read-out and setting: for ITPRID2 (UniProt P28290) the value was 0.01 (inactive); for MARCHF3 (UniProt Q86UD3), 0.116 (inactive).
In the case of KIF1B isoform 3 (UniProt O60333), the log2 fold change is 0.193 (inactive).
On the same count and under the same terms, for MAP4K4 isoform 6 (UniProt O95819) the value was -0.241 (inactive); for LGALS8 isoform 2 (UniProt O00214), 0.19 (inactive); for MBLAC1 (UniProt A4D2B0), 0.112 (inactive).
For the target KIZ (UniProt Q2M2Z5), the log2 fold change is 0.104 (inactive).
The same measure, in the same setting: for LAPTM4B (UniProt Q86VI4) the value was 0.063 (inactive).
In the case of LEPROT (UniProt O15243), the log2 fold change is -0.052 (inactive).
Regarding MAP4K2 (UniProt Q12851), the log2 fold change is -0.044 (inactive).
With LAMP2 isoform 2 (UniProt P13473), the log2 fold change was -0.137 (inactive).
As to MFSD12 isoform 3 (UniProt Q6NUT3), the log2 fold change is -0.005 (inactive).
For the target MAGEA8 (UniProt P43361), the log2 fold change is -0.096 (inactive).
As to ING5 (UniProt Q8WYH8), the log2 fold change was -0.561 (active).
As for MFSD8 (UniProt Q8NHS3), the log2 fold change is -0.016 (inactive).
In the case of ILF3 (UniProt Q12906), the log2 fold change was 0.222 (inactive).
Same read-out and setting: in the case of MELK (UniProt Q14680) it was -0.429 (inactive); in that of MCOLN3 (UniProt Q8TDD5), 0.094 (inactive).
